A number with no mark means an inactive call. The source made the active and inactive calls. No stated cut-off is given here; in the data, active means fold change permeability below about 0.7 or above about 1.3; inactive means in between.

The experiment is described as follows: modulators of brain endothelial barrier permeability, primary screen, cell-based, FITC-avidin fluorescence, HTS (AID 1963498). Further: test concentration not given here. The following applies: actives lie on both sides.
Regarding `CC(C)C[C@H]1C(=O)N2CCC[C@H]2[C@]2(O)O[C@](NC(=O)[C@@H]3C=C4c5cccc6[nH]c(Br)c(c56)C[C@H]4N(C)C3)(C(C)C)C(=O)N12`, the fold change permeability was 1.1. As to `CCCC[C@@]1(C2CCCC2)Cc2cc(OCC(=O)O)c(Cl)c(Cl)c2C1=O`, the fold change permeability is 1.6 (active). On to `CCc1ccc(/C=C2/SC(=S)NC2=O)cc1`, for which the fold change permeability is 1.4 (active). The value for `O=C1c2c(O)ccc(O)c2C(=O)c2c(NCCNCCO)ccc(NCCNCCO)c21` was 0.8; that for `O=c1c(O)c(-c2cc(O)c(O)c(O)c2)oc2cc(O)cc(O)c12` was 0.7 (active); that for `O=C(C(c1ccccc1)c1ccccc1)N1CCN(CC(O)COc2cccc3ncccc23)CC1` (centres undefined) was 0.8. Take `CCCCNc1ccc(C(=O)OCCN(C)C)cc1`: the fold change permeability is 1.8 (active). Consider `CN(C)C(=O)/N=N/C(=O)N(C)C`, for which the fold change permeability is 1. In the case of `CC(=O)O[C@H]1C[C@@]2(C)[C@@H](C[C@@H](O)[C@H]3[C@@]4(C)CC[C@@H](O)[C@@H](C)[C@@H]4CC[C@@]32C)/C1=C(\CCC=C(C)C)C(=O)O` it was 1. The value for `O=C(O)C1=CCCN(CCON=C(c2ccccc2)c2ccccc2)C1` was 1.1; that for `CCCC1O[C@@H]2C[C@H]3[C@@H]4CCC5=CC(=O)C=C[C@]5(C)[C@H]4[C@@H](O)C[C@]3(C)[C@]2(C(=O)CO)O1` (some centres undefined) was 1.1. In the case of `N#CC(=C(/N)Sc1ccccc1N)/C(C#N)=C(\N)Sc1ccccc1N` it was 1.6 (active). With `CC(C)(O)[C@@H]1CC[C@](C)([C@H]2[C@@H](O)C[C@@]3(C)[C@@H]4C[C@H](O)[C@H]5C(C)(C)[C@@H](O)CC[C@@]56C[C@@]46CC[C@]23C)O1`, the fold change permeability is 1.

As for `CCNCc1nc2c(N)nc3ccccc3c2n1CC(C)(C)O`, the fold change permeability was 1.1. In the case of `Cc1cc(NC(=O)Nc2ccc3c(ccn3C)c2)sn1` it was 1.2; in that of `Clc1cccc(Cl)c1CSc1nnc(-c2cnccn2)s1`, 1.2; in that of `Cc1cc(CN)cc(C)c1NC(=O)c1ccc(-c2cc(Cl)ccc2Cl)o1`, 1.5 (active). Regarding `O=C(c1cc(O)c(O)c([N+](=O)[O-])c1)c1ccccc1F`, the fold change permeability is 1.7 (active). The value for `O=C1NC(=O)C(c2ccccc2[N+](=O)[O-])=C1Nc1ccc(O)c(Cl)c1` was 1.4 (active); that for `N=C(N)c1ccc(-c2ccc(-c3ccc(C(=N)N)cc3)o2)cc1` was 1.5 (active). `NC[C@@H]1O[C@H](O[C@H]2[C@@H](O)[C@H](O[C@@H]3[C@@H](O)[C@H](N)C[C@H](N)[C@H]3O[C@H]3O[C@H](CO)[C@@H](O)[C@H](O)[C@H]3N)O[C@@H]2CO)[C@H](N)[C@@H](O)[C@@H]1O`: the fold change permeability is 1. In the case of `O=C1OC(=O)C2C3CCC(O3)C12` (centres undefined) it was 0.9; in that of `CCN(CC)CC#CCOC(=O)C(O)(c1ccccc1)C1CCCCC1` (centres undefined), 1.3 (active). In the case of `CC(C)Cc1ccc(C(C)C(=O)O)cc1` (centres undefined) it was 2 (active); in that of `CC[C@]1(O)C[C@H]2CN(CCc3c([nH]c4ccccc34)[C@@](C(=O)OC)(c3cc4c(cc3OC)N(C=O)[C@H]3[C@@](O)(C(=O)OC)[C@H](OC(C)=O)[C@]5(CC)C=CCN6CC[C@]43[C@@H]65)C2)C1`, 2.1 (active).

Regarding `C[N+](C)(C)CC=O`, the fold change permeability was 1.1.

Regarding `O=c1[nH]c2cc(Cl)ccc2c(O)c1-c1cccc(Oc2ccccc2)c1`, the fold change permeability was 1.4 (active). In the case of `COC(=O)C1=C(C)NC(C)=C(C(=O)OC(C)(C)CN(C)CCC(c2ccccc2)c2ccccc2)C1c1cccc([N+](=O)[O-])c1` (centres undefined) it was 1.1.

Regarding `C=C[C@@]1(C)CC(=O)[C@]2(O)[C@@]3(C)[C@@H](O)CCC(C)(C)[C@@H]3[C@H](O)[C@H](OC(C)=O)[C@@]2(C)O1`, the fold change permeability was 0.8.

On to `CCCCCCCCCCCCCCCCCCOP(=O)([O-])OC1CC[N+](C)(C)CC1`, for which the fold change permeability was 0.9. In the case of `C[C@]12CCC(=O)C=C1CC[C@@H]1[C@@H]2CC[C@@]2(C)[C@H]1CC[C@]2(O)C(=O)CO` it was 1.1; in that of `OC1(c2ccc(Cl)cc2)CCN(Cc2c[nH]c3ccccc23)CC1`, 1.4 (active).

In the case of `Nc1ncnc2c1c(-c1ccc(Oc3ccccc3)cc1)cn2C1CCCC1`, the fold change permeability is 1.6 (active). Take `CNc1cc(NS(=O)(=O)c2ccc(N)cc2)nc(NC)n1`: the fold change permeability is 0.7 (active). With `CC(C)=CCC/C(C)=C/COc1ccc2ccc(=O)oc2c1`, the fold change permeability is 2 (active).

As for `CCc1ccc2c(-c3cccc(Cl)c3)nc(=O)n(CC)c2n1`, the fold change permeability is 1.5 (active).

As to `CC(=O)OCC(CCn1cnc2cnc(N)nc21)COC(C)=O`, the fold change permeability was 0.9. In the case of `CCCCCCCCCCCCCCSCC(=O)O` it was 1.6 (active); in that of `O=C(Nc1ccc(-n2nc(C(F)(F)F)cc2C(F)(F)F)cc1)c1ccncc1F`, 1.2.
